Compound activity deposited in PubChem BioAssay by National Center for Advancing Translational Sciences (NCATS).
SMN2 splice enh: increases expression of the SMN2 splice variant | AID 1458 | Potency, µM (top dose mostly 46.1 µM), for inactives: top-dose activity change, positive = activation, actives largely listed as activators | 210,000 tested, 2.8% active | HEK293 SMN2-luciferase splicing reporter, luminescence, 30-36 h; note: % of control where 0% means no effect; nearly all actives have a fitted effect of over 55% in size
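qHTS luciferase splicing reporter: luminescence rises when SMN2 exon 7 is included in transfected HEK293 cells. Compound exposure lasted 30-36 h at 37C, with 4.5 mM final sodium butyrate as control, followed by a ONE-Glo read.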
Rab9 promoter act: activators of Rab9 promoter; Huh7 Rab9 promoter-luciferase reporter, luminescence, 24 h; Potency, µM (top dose mostly 9.22 µM), for the others: at the highest dose activation, negative = inhibition, usual class: activators; 320,000 tested, 2.8% active; note: % of control where 0% means no effect; nearly all actives have a fitted effect of over 60% in size
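Huh7 reporter line, Rab9 promoter upstream of luciferase. Compound exposure 24 h at 37 °C in reduced-serum medium with 10% FBS. Read-out: luminescence.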
ELG1 repair inh: inhibitors of ELG1-dependent DNA repair in HEK293T cells; HEK293T ELG1-luciferase reporter, luminescence, 16 h; DNA damage induced by 5-fluorouridine; Potency, µM (titrated, usually from 46.1 µM), without a hit: at the highest dose activity change, negative = inhibition, actives largely listed as inhibitors; 330,000 tested, 2.3% active; AID 504467; note: % is set by controls: 0 for no effect and ±100 for the full control effect; nearly all actives have a fitted effect of over 55% in size
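5-Fluorouridine DNA damage + compound/DMSO, 2,000 cells/well, 16 h, 37 °C/5% CO2. ONE-Glo, 30 min RT, luminescence. Readout = decrease in reporter signal.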
FLuc modulator: counter-screen for miR-21 project: firefly luciferase inhibitors or activators | AID 588342 | 360,000 tested, 6.9% active | purified FLuc, Km substrates, luminescence inhibition | Potency, µM (top dose mostly 57.5 µM), for inactives: at the highest dose activity change, negative = inhibition, most hits filed as inhibitors;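 note: plate controls were vehicle for no effect and reference inhibitor for full effect; nearly all actives have a fitted effect of over 55% in size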
Target sequence (P08659 whole entry, looked up): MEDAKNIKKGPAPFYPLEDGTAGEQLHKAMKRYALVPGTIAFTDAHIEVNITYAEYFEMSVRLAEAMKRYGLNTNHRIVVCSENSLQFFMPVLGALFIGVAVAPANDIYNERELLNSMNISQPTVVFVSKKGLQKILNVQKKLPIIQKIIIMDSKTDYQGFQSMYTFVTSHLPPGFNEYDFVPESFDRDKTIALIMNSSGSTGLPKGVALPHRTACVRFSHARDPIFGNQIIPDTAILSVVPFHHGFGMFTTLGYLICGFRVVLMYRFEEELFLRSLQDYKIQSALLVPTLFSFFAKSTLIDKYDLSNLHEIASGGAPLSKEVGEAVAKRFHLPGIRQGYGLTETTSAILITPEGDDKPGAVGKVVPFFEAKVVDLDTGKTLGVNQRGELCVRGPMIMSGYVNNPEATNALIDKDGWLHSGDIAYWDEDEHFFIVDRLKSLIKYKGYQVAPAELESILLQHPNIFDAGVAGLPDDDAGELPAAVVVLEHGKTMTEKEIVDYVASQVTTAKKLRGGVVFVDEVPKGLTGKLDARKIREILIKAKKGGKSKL
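Purified P. pyralis luciferase, 10 nM final, with Km-level 10 uM D-luciferin and 10 uM ATP in 50 mM Tris acetate pH 7.5, 10 mM Mg acetate, 0.01% Tween-20, 0.05% BSA; 6-point qHTS titration about 60 µM downward; luminescence read.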
NPC1 promoter act: activates the NPC1 promoter. Huh7 NPC1 promoter luciferase reporter, 24 h. Potency, µM (titrated, usually from 9.22 µM), for the others: at the highest dose activation, most hits filed as activators. 320,000 tested, 2.4% active. AID 485313; note: % of control where 0% means no effect; nearly all actives have a fitted effect of over 60% in size
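Quantitative HTS used a cell-based reporter: Huh7 cells stably bearing the NPC1 promoter upstream of luciferase were treated with compounds for 24 h, and promoter activation was read as luminescence.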
ELG1 genotoxic: induces genotoxicity in HEK293T cells with luciferase-tagged ELG1 | 330,000 tested, 1.3% active | AID 504466 | Potency, µM (highest dose often 46 µM), for inactives: at the top dose activity change, positive = activation, actives largely listed as activators | HEK293T ELG1-luciferase reporter, luminescence, 16 h; note: % of control where 0% means no effect; nearly all actives have a fitted effect of over 60% in size
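Screening used a luciferase reporter fused to human ELG1 in HEK293T cells. Luminescence was read on a CCD plate imager after 16 hr exposure and 30 min ONE-Glo incubation.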
* = called active by the depositor; ? = inconclusive; / = not tested or not shown; [ ] = dose if it differs, or a comment. Sampled rows, rich in hits. Any-hit rate of the full collection: about 9.2%. Calls come from the whole dose curve; as a rule, active = well fitted curve in the direction sought with a large enough effect; inconclusive = small, poorly fitted or top-dose-only effect, or another doubt; inactive = no such curve, though single readings can be large; an effect the other way counts as inactive or inconclusive. Potency is the fitted concentration of half-maximal effect.

SMILES | SMN2 splice enh | Rab9 promoter act | ELG1 repair inh | FLuc modulator | NPC1 promoter act | ELG1 genotoxic
COc1ccc(N2Nc3n[nH]c(N)c3N2)cc1 | ? | ? | ? | 27µM* | 20% | 8%
Cc1ccc(/C=N/Nc2cn[nH]c(=O)n2)o1 | 13% | 12% | 15% | -16% | -2% | 3%
Oc1ccc(Br)cc1-c1ccnn1-c1ccccc1 | / | -5% | ? | 4% | -27% | 0%
O=C(O)c1ccc(-c2ccc(OS(=O)(=O)c3ccccc3F)cc2)cc1 | / | ? | ? | 12µM* | ? | ?
Cc1cc(N(C)/N=C/c2ccccc2)nc(-c2ccccc2O)n1 | / | -1% | -11% | -15% | -1% | -8%
CCN(CC)C(=O)Cn1cc(S(=O)(=O)CC(=O)NCCc2ccccc2)c2ccccc21 | / | -2% | -14% | 1% | 4% | -6%
O=C(Nc1ccc(N2CCOCC2)cc1)c1cc(-c2ccncc2)nc2ccccc12 | / | -3% | ? | -10% | -4% | -8%
O=C(NC1CCCC1)c1ccc2c(=O)n(Cc3ccccc3)c(SCc3ccccc3)nc2c1 | / | / | / | -2% | / | /
Cc1c(C(=O)N2CCN(c3ccc([N+](=O)[O-])cc3)CC2)oc2ccccc12 | / | -11% | 11µM* | 4% | 0% | 0%
CSc1ccc(/C=N/N2CCN(C)CC2)cc1 | 18µM* | 3.2µM* | ? | 21µM* | ? | 17%
Cc1nn(-c2ccccc2)c(N)c1N=Nc1cccc(S(=O)(=O)N2CCOCC2)c1 | / | -6% | 0% | ? | -8% | -3%
CN(c1ccc(OCC(=O)OCC(=O)c2c(N)n(C)c(=O)n(C)c2=O)cc1)S(=O)(=O)c1ccc2ccccc2c1 | 8% | 20% | 8% | -14% | -4% | 2%
O=C(N/N=C/c1cccnc1)c1cc(-c2cccs2)nc2ccccc12 | 0% | -5% | ? | 24µM* | -6% | -6%
O=C(NNC(=O)c1csc(-c2cccnc2)n1)c1ccccc1 | / | -3% | -18% | ? | 12% | 1%
O=C(N/N=C/c1ccc[nH]1)c1ccc2c(c1)OCO2 | ? | 12% | ? | 13µM* | -5% | ?
CCOc1ccc(CCNc2ncnc3onc(-c4ccc(Cl)cc4)c23)cc1 | / | / | / | 1% | / | /
O=C(COc1ccc2ccc(=O)oc2c1)Nc1cccnc1 | / | -5% | ? | -10% | 2% | 1%[9.26 µM]
Fc1ccc(Nc2nc(-c3cccc(Cl)c3)c3c(n2)-c2ccccc2OC3)c(F)c1 | / | / | / | -16% | / | /
CC(C)=NNc1ncnc2nc[nH]c12 | 6%[9.22 µM] | / | / | / | / | /
Cc1cc(OCC(=O)O/N=C(\N)Cc2cccs2)ccc1Br | 7% | 2% | 26% | ? | -1% | -1%
CCOC(=O)C1CCN(C(=O)CN(c2ccc3c(c2)OCCO3)S(=O)(=O)c2ccccc2)CC1 | / | -6% | 3% | 2% | -1% | 0%
COc1ccccc1CNCC(=O)Nc1cc(S(=O)(=O)N2CCCCCC2)ccc1Cl | / | -3% | 23µM* | 4% | 1% | -12%
CN1c2ccc(Cl)cc2-c2nc(SCC(=O)NCc3ccccc3)ncc2S1(=O)=O | / | / | / | 1% | / | /
Cc1cccc(C(=O)N/N=C/c2ccc(OC3CSC3)cc2)c1 | -2% | 2% | ? | 11µM* | 12% | 12%
O=c1c2ccccc2cnn1CCOc1cccc(Br)c1 | / | ? | ? | 9.5µM* | 3.5µM* | ?
COC(=O)c1ccc(OC)c(Cn2c(=O)n(-c3cccc(Cl)c3)c(=O)c3c4c(sc32)CN(C(C)=O)CC4)c1 | 5% | / | / | -2% | / | /
O=c1c(-c2cnn(-c3ccccc3)c2)coc2cc(O)ccc12 | / | 1.8µM* | ? | 5.4µM* | 2.8µM* | ?
CCOc1ccc(-c2ccc(SCC(=O)Nc3nnc(CC)s3)nn2)cc1 | 11µM* | ? | ? | 0.6µM* | ? | ?
O=C1/C(=C\c2ccc(Br)o2)SC(=Nc2ccccc2)N1c1ccccc1 | -24% | 0% | ? | 3% | 1% | -1%
